Laboratory results published in PubChem BioAssay AID686999 (Broad Institute, 2013).
Potency and affinity values are given separately. Records with an inconclusive call do not appear. The source made the active and inactive calls.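 Rule for the calls: active = active in every separate test run, each with half-maximal potency at or under twice its top valid dose; inconclusive = the separate test runs give conflicting calls; inactive = inactive in every test run, including signal rising instead.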

assay: Cryptococcus growth inhibition by alamar blue – cell lysis, cherry-picks, replicate tests, mechanism study for C. neoformans antifungal project, dose response (AID 686999); conditions: 72 h; series mostly up to 35 µM; activity change, negative = inhibition: at the top concentration

Activity change, negative = inhibition, inactive:
Fc1ccccc1NC(=S)NCCc1cccc(Cl)c1 8.81%
Cc1cc(C(=O)NC(=S)Nc2ccccc2N2CCOCC2)ccc1[N+](=O)[O-] -3.3%
COc1ccccc1NC(=S)NCc1ccccc1Cl 8.26%
O=C(Cc1ccccc1)N[C@H]1C=C[C@@H](CC(=O)N2CCOCC2)O[C@@H]1CO 18.6%
COc1cccc(NC(=S)NC(=O)Cc2ccc(Cl)cc2)c1 5.7%
Cc1ccc(C)c(NC(=O)C2(C)CCCN2C(=O)C(C)C)c1 (stereo unspecified) 20.1% [at 56 µM]
CCOC(=O)NC(=S)Nc1ccc(C(C)(C)C)cc1Br -0.187%
COCCN1C(=S)N[C@@H](c2ccccc2)C(C(=O)OC)=C1C 1.85% [at 42 µM]
COC(=O)C1=C(C)N(CC(C)C)C(=S)NC1c1cccc(F)c1 (stereo unspecified) 10.4% [at 42 µM]
O=C(NC(=S)NCC1COc2ccccc2O1)c1ccc(Cl)cc1 (stereo unspecified) 22% [at 46 µM]
CCc1ccc(C(C)NC(=S)NCc2ccc(F)cc2)cc1 (stereo unspecified) -1.97%
COc1ccc(CNC(=S)NCc2ccc(OC(C)C)cc2)cc1 13.2%
COC(=O)C1=C(C)N(Cc2ccc(F)cc2)C(=S)NC1c1ccccc1 (stereo unspecified) -0.405% [at 38 µM]
S=C(NCCCc1ccccc1)Nc1ccccc1 22.7%
O=C(NC(=S)Nc1ccccc1N1CCOCC1)c1cccc([N+](=O)[O-])c1 3.65%
Cc1ccc(C(=O)NC(=S)Nc2ccc(N3CCOCC3)cc2)cc1 7.95%
CCCCNC(=S)N/N=C/c1ccc(C#N)cc1 13.6%
Cc1cc(C)c2nc(N3CCN(C(=O)c4cccs4)CC3)sc2c1 -5.83%
COc1ccccc1NC(=S)NCc1ccc(Cl)cc1 17.9%
O=C(NC(=S)Nc1ccccc1N1CCCC1)c1ccc([N+](=O)[O-])cc1 2.13%
CCc1ccc(C(=O)NC(=S)NCc2cccnc2)cc1 6.98%
